The entries come from a sample that favours hits as a whole.
PDI inh = blocks human protein disulfide isomerase activity | PDI insulin aggregation turbidity, A650, 90 min | inhibition, % at 10 µM | hit rate 0.052% among 350,000;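 active means mean inhibition across replicates of 30% or more, whatever share of single replicates reach that level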
Target sequence (P07237 whole entry, looked up): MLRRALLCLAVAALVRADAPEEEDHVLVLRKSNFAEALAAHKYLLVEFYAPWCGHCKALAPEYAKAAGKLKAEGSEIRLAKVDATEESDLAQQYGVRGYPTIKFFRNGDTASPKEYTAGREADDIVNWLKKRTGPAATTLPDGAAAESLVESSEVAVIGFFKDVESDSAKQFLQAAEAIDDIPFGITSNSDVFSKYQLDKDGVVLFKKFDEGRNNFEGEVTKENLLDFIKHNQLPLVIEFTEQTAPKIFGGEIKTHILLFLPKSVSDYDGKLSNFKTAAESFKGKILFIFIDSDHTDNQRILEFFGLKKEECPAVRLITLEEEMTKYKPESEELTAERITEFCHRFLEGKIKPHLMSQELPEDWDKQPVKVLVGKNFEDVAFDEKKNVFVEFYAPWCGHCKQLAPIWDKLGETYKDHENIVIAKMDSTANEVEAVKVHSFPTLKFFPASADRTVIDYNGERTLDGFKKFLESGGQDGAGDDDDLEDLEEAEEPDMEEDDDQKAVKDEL
CendR NRP1 mod = alters CendR peptide binding to human NRP-1; FAM-RPARPAR peptide binding to NRP-1, fluorescence polarization; inhibition, % at 25 µM; AID 602438; hit rate 0.85% among 360,000;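 active means inhibition or corrected inhibition above about 18%, plus a signal ratio from 0.5 to 1.5, limit read from the data, passing the limit was not always enough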
ERp5 block = ERp5 (human) disulfide isomerase inhibition | Q15084 | ERp5 insulin aggregation, absorbance 650 nm, 90 min | inhibition, % at 9.99 µM | hit rate 0.05% among 350,000;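 active means mean replicate inhibition above about 25%, with every replicate also reaching it, limit read from the data, passing the limit was not always enough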
ARNT-TACC3 inh = disrupts binding between human ARNT and TACC3; AID 623870; AlphaScreen His-ARNT PAS-B/GST-TACC3 binding, luminescence; TACC3 fragment carries E629A point mutation; hit rate 0.66% among 390,000; Q9Y6A5; inhibition, % at 9.99 µM;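 active means mean inhibition of replicates at least 50% and at least half of replicates each reaching 50%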;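 further: 0% = complete ARNT plus TACC3 wells and 100% = ARNT alone without TACC3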
ALR inh = blocks human ALR sulfhydryl oxidase activity. P55789. AID 485317. hit rate 3.8% among 290,000. purified ALR, DTT oxidation, H2O2 HRP-luminol luminescence. inhibition, % (no concentration beside the values);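 active means mean replicate inhibition above about 79%, with every replicate also reaching it, limit read from the data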
PglD inh = inhibitors of Campylobacter jejuni PglD acetyltransferase; purified PglD enzyme, DTNB colorimetric CoA detection; inhibition, % at 12.5 µM; hit rate 0.098% among 360,000; in the data active means inhibition above about 16%, passing the limit was not always enough
* marks the source's active call; other numbers are inactive results; . = not tested or not shown.

SMILES	PDI inh	CendR NRP1 mod	ERp5 block	ARNT-TACC3 inh	ALR inh	PglD inh
O=C(Cc1ccccc1)Nc1ccc(N2CCCCC2)cc1	-13.1	4.3	-2.7	38.8	5.7	.
O=C(CC(SCCO)c1ccc2c(c1)OCO2)c1ccco1 (stereo unspecified)	6.5	10.7	.	-2.9	97.4*	-7.3
O=C(O)c1cccc(N2C(=O)c3cc([N+](=O)[O-])cc4cc([N+](=O)[O-])cc(c34)C2=O)c1	-9.0	26.5*	1.5	3.2	.	0.4
COc1ccc(NC2CCCN(C(=O)CCc3cccc(Cl)c3)C2)cc1 (stereo unspecified)	4.4	13.6	1.8	18.6	.	-3.3
COc1ccc2cc(C3=CC(=O)CCC3)ccc2c1	-6.8	28.1*	1.9	-4.4	.	3.4
C[C@@H]1CN([C@@H](C)CO)C(=O)c2cccc(NC(=O)C3CC3)c2O[C@@H]1CN(C)C(=O)NC1CCCCC1	.	.	6.3	-2.0	.	2.8
C[C@@H]1CN([C@@H](C)CO)C(=O)c2cc(NS(C)(=O)=O)ccc2O[C@@H](C)CCCCO[C@@H]1CN(C)Cc1ccc2c(c1)OCO2	.	.	-6.7	-1.8	.	2.3
CC(=O)Nc1ccc(SC[C@H](C)CN2CC[C@H](C(C)(C)C)CCC2=O)cc1	0.5	-3.5	-0.1	-6.8	99.2*	-3.7
CNC(=O)C1CCC(=O)N1Cc1ccccc1Cl (stereo unspecified)	-2.5	-2.0	.	6.8	-17.6	-3.6
C[C@@H]1CN([C@@H](C)CO)C(=O)Cc2cc(NC(=O)CCCCCC(=O)Nc3ccccc3N)ccc2O[C@@H]1CN(C)S(=O)(=O)c1cn(C)cn1	.	.	-6.3	-3.6	.	-1.2
CN(C)c1ccc(/C=N/NC(=O)CNC(=O)/C=C/c2ccco2)cc1	-5.9	-2.9	-2.5	-2.6	90.9*	5.6
COCC(=O)Nc1ccc2c(c1)OC[C@@H](C)N(C(=O)CC1CC1)C[C@H](C)[C@H](OC)CN(C)C2=O	.	.	-4.7	.	.	.
CCOC1=C/C(=C/c2c(N)n3nc(-c4ccccc4)sc3nc2=O)C=CC1=O	3.2	-274.7	7.2	.	.	.
COc1cc(OC)c(C(=O)OCC(=O)Nc2nnc(-c3ccccc3)o2)cc1OC	-4.6	-2.0	1.1	85.0*	-1.9	-1.8
O=C(NNc1ccccc1)C(CCO)C(=O)NNc1ccccc1	16.1	2.9	-1.4	12.2	97.9*	.
NC(=O)c1ccsc1NC(=O)COC(=O)Cc1c[nH]c2ccccc12	2.8	-10.1	2.2	3.7	.	6.0
Cc1nnc(N2CCN(Cc3ccccc3)CC2)[nH]c1=O	-8.7	-4.8	.	-5.6	99.3*	4.7
COc1ccc(N2CCN(C(=O)C3CCN(S(=O)(=O)c4cccs4)CC3)CC2)cc1	5.1	5.8	-3.2	3.1	44.9	.
COc1ccc(CSC2=NCCN2)cc1Br	0.7	-5.8	-3.7	-7.7	98.9*	-5.3
C[C@H]1CCCCO[C@@H](CN(C)C(=O)Nc2ccc(C(F)(F)F)cc2)[C@@H](C)CN([C@@H](C)CO)C(=O)c2cc(NC(=O)NC3CCCCC3)ccc2O1	.	.	0.5	-8.0	.	0.7
CN1C(=O)c2cc(NC(=O)Cc3ccccc3)ccc2OC[C@@H]2O[C@H](CC(=O)NC3CCC3)CC[C@H]21	.	.	2.7	-18.4	.	2.1
COc1ccc(-n2c(/C=C3\C(=O)N(C)c4ccccc43)nc3ccccc3c2=O)cc1	13.6	-4.0	0.2	-4.2	97.1*	.
COCC(=O)N1[C@H](C#N)[C@H](c2ccccc2-c2ccc(C)cc2)[C@H]1CO	.	.	-0.2	.	.	.
O=C(c1ccc(F)cc1)N1[C@@H](CO)[C@@H]2c3ccccc3NC[C@@H]21	.	.	-3.2	3.9	.	-0.4
CCCc1nnc(SCC(=O)Nc2ccc(OCC)cc2)n1N	0.6	7.8	.	0.2	98.4*	-0.6
SMILES	PDI inh	CendR NRP1 mod	ERp5 block	ARNT-TACC3 inh	ALR inh	PglD inh
Cc1cc2nc3c(=O)[nH]c(=S)[nH]c3nc2cc1NC(=O)C(F)(F)F	-6.8	49.1	3.2	70.3*	16.9	-0.9
Cc1noc(C)c1S(=O)(=O)Nc1ccc2c(c1)CC(=O)N([C@@H](C)CO)C[C@@H](C)[C@@H](CN(C)C(=O)Nc1ccc(F)cc1)O2	.	.	-13.3	5.2	.	0.7
COc1cc(NC(=O)C/C(C)=N/NC(=O)c2ccccn2)c(OC)cc1Cl	4.1	23.1*	-2.8	19.0	2.4	-0.5
CCN(CC)c1ccc(C(=O)NNC(=O)CCl)cc1	5.6	-9.3	1.9	-1.4	.	0.8
Cc1cccc(S(=O)(=O)N2C[C@@H]3[C@H](c4ccccc42)[C@H](CO)N3CC2CCCC2)c1	.	.	4.4	3.8	.	1.6
C=CCn1c(-c2cccc([N+](=O)[O-])c2)n[nH]c1=S	1.8	8.7	.	-6.4	96.2*	.
CN(C)CC(=O)Nc1ccc2c(c1)[C@H]1C[C@@H](CC(=O)NCc3cccc(F)c3)O[C@@H](CO)[C@H]1O2	.	.	-2.4	-3.1	.	4.0
O=C(C[C@H]1C=C[C@@H](NC(=O)C2CCOCC2)[C@H](CO)O1)NCc1ccncc1	.	.	0.6	3.1	.	-1.1
COc1cccc(C2NC(CCSC)(C(=O)O)C3C(=O)N(C(C)C)C(=O)C23)c1O (stereo unspecified)	3.2	-4.0	-5.3	-1.4	98.1*	-0.2
Nc1ccc(N2CCN(c3ccc(Cl)c(Cl)c3)CC2)cc1	-5.8	9.9	3.6	-7.1	58.3	.
CCN(CC)c1ccc(/C=N/n2c(-c3ccccc3Br)n[nH]c2=S)cc1	-5.3	-3.0	3.5	-3.6	97.0*	-7.1
CC1(C(=O)N2CCN(c3ccccc3)CC2)CC1(Cl)Cl (stereo unspecified)	-3.2	-13.7	0.1	2.6	96.2*	3.4
Nc1cc(=O)[nH]c(SCc2ccc(Cl)cc2)n1	2.4	7.0	.	-1.8	-0.9	0.5
Cc1n[nH]c(=O)c2c(NC(=O)CSc3nn(-c4ccccc4)c(=S)s3)oc(C)c12	-10.2	-5.9	1.3	-0.5	99.2*	.
Cc1ccc(S(=O)(=O)Nc2ccc3c(c2)C(=O)N([C@H](C)CO)C[C@@H](C)[C@H](CN(C)S(=O)(=O)c2ccccc2)O3)cc1	.	.	4.5	-3.3	.	0.4
O=C(O)c1ccc(N2CCCCCC2)c(N2C(=O)c3ccccc3C2=O)c1	5.4	25.7*	.	.	17.8	-1.6
Cc1noc(C)c1S(=O)(=O)N(C)C[C@@H]1Oc2ccc(NC(=O)NC3CCCCC3)cc2CC(=O)N([C@H](C)CO)C[C@H]1C	.	.	-0.2	11.5	.	0.1
C/C(CC(=O)Nc1ccc(N(C)C)cc1)=N\NC(=O)c1cnccn1	-3.6	-1.4	.	.	98.8*	1.6
